Measured values taken from the supplement of paper PMC3334620.
Whole data set: some 33,000 sequences, median “E-score (-0.5 to 0.5)” near -0.043, cut for the highest 2% near 0.37. What follows is part of a selection rich in the highest values, with near analogues and random picks from the rest.

Target: T1, Upc2 (UniProt Q12151)
T1 sequence: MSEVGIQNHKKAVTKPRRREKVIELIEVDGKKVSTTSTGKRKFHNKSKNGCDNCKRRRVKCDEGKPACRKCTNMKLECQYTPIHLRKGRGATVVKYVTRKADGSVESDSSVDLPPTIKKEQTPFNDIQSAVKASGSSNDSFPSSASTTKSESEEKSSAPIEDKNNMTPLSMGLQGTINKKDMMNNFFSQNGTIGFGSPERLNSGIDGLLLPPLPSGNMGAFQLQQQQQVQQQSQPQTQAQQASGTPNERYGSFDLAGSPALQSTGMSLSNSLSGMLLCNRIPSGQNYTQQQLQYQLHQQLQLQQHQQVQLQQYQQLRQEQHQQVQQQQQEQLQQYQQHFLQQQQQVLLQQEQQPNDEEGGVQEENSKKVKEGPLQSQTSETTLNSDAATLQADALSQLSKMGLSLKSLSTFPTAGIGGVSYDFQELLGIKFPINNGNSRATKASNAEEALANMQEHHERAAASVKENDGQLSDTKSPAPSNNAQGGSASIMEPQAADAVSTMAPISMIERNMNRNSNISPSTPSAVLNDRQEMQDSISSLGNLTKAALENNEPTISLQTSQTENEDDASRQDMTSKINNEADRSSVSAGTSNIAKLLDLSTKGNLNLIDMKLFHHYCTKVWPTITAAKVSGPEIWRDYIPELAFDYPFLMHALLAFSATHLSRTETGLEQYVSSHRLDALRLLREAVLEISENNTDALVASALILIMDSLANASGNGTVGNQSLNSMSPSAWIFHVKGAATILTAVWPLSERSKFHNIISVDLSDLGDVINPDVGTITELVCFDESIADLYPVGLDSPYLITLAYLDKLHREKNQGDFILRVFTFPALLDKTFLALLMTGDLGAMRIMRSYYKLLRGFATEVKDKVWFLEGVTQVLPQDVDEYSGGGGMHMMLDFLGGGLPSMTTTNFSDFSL
Assay: PBM E-score (8-mer binding enrichment) (E-score (-0.5 to 0.5)); higher = stronger / more preferred TF binding
Conditions: protein concentration: 200 nM; construct: GST-full length
Description: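 Universal 'all 10-mer' protein binding microarrays (Agilent AMADID 015681) probed with GST-tagged S. cerevisiae TFs (full-length or DBD) made by in vitro transcription/translation (PURExpress), about 100-200 nM. Bound TF was detected with fluorescent anti-GST. Each ungapped 8-mer (which stands for itself and its reverse complement) is scored by the PBM enrichment score (E-score), a modified Wilcoxon-Mann-Whitney statistic from -0.5 to +0.5, computed with the Universal PBM Analysis Suite. Scale: above 0.35 generally sequence-specific binding.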

| Sequence | PBM E-score |
| --- | --- |
| TGTAAACA | -0.0818 |
| AACGAGTG | 0.414 |
| CCGCTTCA | -0.0583 |
| CACGTACA | 0.272 |
| ACGCGAGG | 0.219 |
| ACGAGCGG | 0.369 |
| TATTCACA | 0.101 |
| ATGCGTGC | 0.03 |
| CGTCGTAA | 0.457 |
| CATCCACA | -0.0464 |
| GCTTACGA | 0.421 |
| CAGTCGTA | 0.416 |
| AAGTATAC | 0.306 |
| GAGGGAAC | -0.0277 |
| GCGTTCAA | 0.173 |
| AACCCAAC | 0.00517 |
| CGTACCGA | 0.398 |
| AGTTCGTC | 0.0871 |
| ATACGATC | 0.465 |
| CCGTACGC | 0.308 |
| ACACGGCG | -0.0227 |
| ACACGACG | 0.267 |
| TGTCGACA | 0.063 |
| AGTTCTCA | -0.107 |
| ATACGGCG | 0.43 |

| Sequence | PBM E-score |
| --- | --- |
| GGCCATGA | -0.134 |
| GATACGAC | 0.468 |
| ACGTATAC | 0.445 |
| TGCGTACA | 0.318 |
| CGTTTAAA | 0.47 |
| CATATTCA | -0.0449 |
| GTGGGGCA | -0.058 |
| CTCCTATA | -0.0688 |
| AACGACGG | 0.437 |
| GCCCCTCC | -0.0822 |
| AAGCTCAC | -0.0662 |
| ATACGGTC | 0.418 |
| CGTATCAC | 0.364 |
| CGCTATTC | 0.102 |
| ATCGTGAG | -0.165 |
| GGGTATAC | 0.255 |
| TCGTAGAA | 0.39 |
| AGTTTATA | 0.129 |
| ATCGTTGG | 0.0354 |
| AGAATAGA | -0.17 |
| CATACGCG | 0.313 |
| ATAGAGGC | -0.0461 |
| CCTCAGCA | -0.21 |
| ATTTACGG | 0.297 |
| AATAGCCT | -0.081 |

| Sequence | PBM E-score |
| --- | --- |
| ACAGTCCT | -0.319 |
| AAAATGTC | 0.14 |
| GATCAGCC | -0.29 |
| ATCGTATC | 0.426 |
| ATTCGTTG | 0.215 |
| GGTCTGCA | -0.156 |
| CGACTCTA | 0.0472 |
| AAGATTGT | 0.00873 |
| GTCTCGGA | 0.162 |
| GCGACGCA | 0.108 |
| GGCACAAC | -0.279 |
| AATACGAG | 0.457 |
| CAACGAGG | 0.278 |
| ACGAGTTA | 0.392 |
| GAACGGGA | 0.238 |
| AGGGGTCC | -0.168 |
| AGCTCGTG | 0.107 |
| CACGTAGC | -0.0699 |
| GACGCTCC | -0.0386 |
| GGCGTCTA | -0.152 |
| AACGAACT | 0.371 |
| ACGAACCA | 0.376 |
| ATAACGAT | 0.144 |
| CACCTCCC | -0.174 |
| AAGCCTAT | -0.0475 |

| Sequence | PBM E-score |
| --- | --- |
| CGTACCAA | 0.392 |
| CGGAACGC | 0.243 |
| AGTCGTTA | 0.317 |
| CTATTTAC | 0.104 |
| GACGAAGC | 0.00181 |
| GGCGTTCA | 0.0581 |
| TGACGAAA | 0.00712 |
| CCGAACGG | 0.199 |
| CAGAACGA | 0.399 |
| AGATGAAT | -0.206 |
| ATACGAAG | 0.476 |
| CTCGTAGA | 0.404 |
| AGGAGGCG | -0.326 |
| TAATCGGA | 0.155 |
| CTTAGATC | -0.0871 |
| AGCTCAGA | -0.0803 |
| CAGATCAC | -0.266 |
| CTACGGTC | 0.109 |
| GCTAACGA | 0.304 |
| AATTAACG | 0.272 |
| GCAACTGA | 0.0086 |
| TCCGACCA | 0.0761 |
| ATGGTACA | -0.173 |
| AATGGAGA | -0.179 |
| GGTTGGGA | -0.0786 |

| Sequence | PBM E-score |
| --- | --- |
| AGTGGATC | -0.0691 |
| GACGAGAA | 0.0864 |
| ATACGAGA | 0.482 |
| AGATAAGA | 0.0794 |
| CAACGACA | 0.313 |
| AAACGTGG | 0.255 |
| AGTGCTAT | -0.0648 |
| GTGCCAAC | -0.0672 |
| CTTACGAC | 0.406 |
| CACGATGG | 0.0566 |
| GAGTCGCA | 0.0248 |
| AACAGATT | -0.0821 |
| ATTCGCAA | -0.00304 |
| CGTTACAA | 0.0563 |
| ATCGTAAT | 0.287 |
| GCTCCACC | -0.0776 |
| AATAAACG | 0.429 |
| TGCGAGCA | 0.21 |
| ACGAAGGA | 0.379 |
| CTTAAAAG | -0.0494 |
| AACATCAT | -0.094 |
| GCTCGTAC | 0.477 |
| GCACGGAA | -0.15 |
| GATCTCCC | -0.162 |
| CAGAACGC | -0.0286 |

| Sequence | PBM E-score |
| --- | --- |
| AGCCAAAA | -0.178 |
| GGAAGAAA | -0.136 |
| CCGAAGAA | -0.127 |
| GGACGTAC | 0.138 |
| CACGAATC | 0.0313 |
| ATATACAA | -0.0498 |
| ACCGTTTC | 0.244 |
| AGCTCCAT | -0.216 |
| TCCGAGCA | 0.176 |
| ACACGAAT | 0.258 |
| TAACGTTA | 0.102 |
| GCAAACGA | 0.462 |
| CTAACGAA | 0.287 |
| AAGCGTAT | 0.33 |
| GGAAACAA | -0.0508 |
| ATTTTCCG | 0.139 |
| GTGTGGCA | -0.371 |
| GAAAAACC | -0.037 |
| CTAATGTC | -0.171 |
| ACGAGAAT | 0.396 |
| GAGAACGA | 0.36 |
| ATAGTTTG | -0.0286 |
| GGATCGCC | -0.0204 |
| AAATCTCC | -0.271 |
| CAGAACGG | 0.139 |

| Sequence | PBM E-score |
| --- | --- |
| GAGTCGGA | -0.0556 |
| AACGTCGG | 0.176 |
| CACGTATG | 0.236 |
| CTCAATAA | -0.213 |
| ATTGGTTA | -0.0342 |
| TACAGCAA | 0.138 |
| AGCTACGA | 0.34 |
| CTCGCCCA | -0.102 |
| CTCTTCGC | -0.12 |
| CCTCGTCA | 0.108 |
| ACCCGTCA | -0.119 |
| CACGACTG | 0.0762 |
| GCACTGGA | -0.0891 |
| CACCTAGG | -0.103 |
| AGTTCAAG | 0.129 |
| GACGATGA | -0.00259 |
| CGTCGTGA | 0.127 |
| ACTTTACA | 0.0242 |
| CCCATCGG | 0.0976 |
| AACGATGT | 0.388 |
| AGCTGAGA | -0.232 |
| CTGTAAAG | -0.0138 |
